# According to PubChem BioAssay AID624169 (The Scripps Research Institute Molecular Screening Center, 2012):
# In all, about 360,000 compounds went through this assay and about 2,400 (0.67%) were called active. This excerpt belongs to a sample that is enriched for actives. Unmarked numbers belong to inactive results.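 The calls were made as follows: active = activation above a run cutoff, the mean activation of all tested compounds plus 3 SD (cut at about 14% in these data); inactive = the rest.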
# Biological target: 5-hydroxytryptamine receptor 2A (Mus musculus) (UniProt P35363)
# Test: activation of mouse 5-HT2A receptor – cell-based, luminescence, primary screen (AID 624169);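 also: 0% = plate median of compound wells and 100% = 30 µM serotonin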
# Details: CHO-K1 mHTR2A beta-arrestin complementation, at 7.6 µM, stronger effect = higher value, percent of 30 µM serotonin response
# Chain of 5-hydroxytryptamine receptor 2A (Mus musculus) (P35363 whole entry, looked up): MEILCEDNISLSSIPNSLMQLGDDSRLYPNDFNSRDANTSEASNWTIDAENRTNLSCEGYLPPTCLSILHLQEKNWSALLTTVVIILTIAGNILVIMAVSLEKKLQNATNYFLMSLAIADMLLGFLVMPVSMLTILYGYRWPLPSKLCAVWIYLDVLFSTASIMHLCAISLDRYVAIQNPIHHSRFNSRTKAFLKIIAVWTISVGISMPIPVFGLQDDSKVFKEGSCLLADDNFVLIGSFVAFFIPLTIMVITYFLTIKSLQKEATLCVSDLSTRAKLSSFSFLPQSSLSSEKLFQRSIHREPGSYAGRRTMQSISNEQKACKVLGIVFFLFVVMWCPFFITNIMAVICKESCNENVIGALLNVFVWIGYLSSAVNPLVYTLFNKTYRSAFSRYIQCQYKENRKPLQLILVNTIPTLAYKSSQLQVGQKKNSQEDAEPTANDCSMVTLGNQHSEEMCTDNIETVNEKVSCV
row,Compound,activation
1,O=C(C[C@H]1C[C@@H]2c3cc(NC(=O)C4CCC4)ccc3O[C@@H]2[C@H](CO)O1)NC1CCCCC1,-0.85%
2,CCn1cc(C(=O)OCC(=O)Nc2cccc(C)c2)c(=O)c2ccc(C)nc21,20.9% (active)
3,O=c1oc(-c2ccco2)nc2sc3c(c12)CCCCC3,-3.64%
4,COCCCN1C(=O)c2ccc(C(=O)Nc3ccc(OC)cc3OC)cc2C1=O,12.7%
5,O=C(c1ccco1)N1CCN(CCOc2ccccc2)CC1,16.4% (active)
6,COc1ccc(NS(=O)(=O)c2cc(NC(=O)CC(=O)c3ccc([N+](=O)[O-])cc3)ccc2C)cc1,-2.57%
7,COCc1cc(=O)oc2cc(NS(=O)(=O)c3ccc(C)cc3)ccc12,6.31%
8,O=C(CSc1nnc(-c2ccncc2)o1)Nc1cccc(Cl)c1,-0.76%
9,Cc1nn(C)cc1S(=O)(=O)N1CCN(c2ccc(F)cc2)CC1,-4.86%
10,COc1cccc(C2c3[nH]c4ccccc4c3CCN2Cc2cccc(C)n2)c1 (configuration not stated),-2.83%
11,Cc1noc(C)c1COc1ccccc1C(=O)N(C)CC(=O)Nc1cccc(F)c1,-2.16%
12,COc1cc(NC(=O)C2CCN(c3cnccn3)CC2)cc(OC)c1,-2.92%
13,CCNC(=O)c1cc2c(c(-c3cccc(-c4cncnc4)c3)n1)[C@H](CCO)N(C(C)=O)C2,-0.81%
14,CCC(C)N1CC(=O)N2Cc3[nH]c4ccccc4c3C[C@H]2C1=O (some centres not stated),-3.21%
15,COCc1cc(C(C)=O)ccc1OC,2.94%
16,O=C(Oc1ccc2c(c1)CCC2)N1CCOCC1,-4.84%
17,Nc1c(N(Cc2ccco2)C(=O)c2cccc(F)c2)c(=O)[nH]c(=O)n1Cc1ccccc1,16.4% (active)
18,CCCC(=O)N=c1sc2cccc(F)c2n1C,39.7% (active)
19,CC1(Cc2ccccc2C#N)C(=O)Nc2ccc(-c3ccc4[nH]ccc4c3)cc21 (configuration not stated),-1.29%
20,CCCOc1ccc(CNC(=O)C2CCN(c3nn4c(=O)cc(C)nc4s3)CC2)cc1,11%
21,CN[C@H]1C[C@H]2c3cc(Oc4ccccc4C)ccc3CCN2C(=O)[C@H]1[C@H](C)O,0.5%
22,COC(=O)c1ccccc1OCC(=O)N1CCN(c2ccc(Cl)cc2)CC1,3.93%
23,O=C(NCCCN1CCCCCC1)C1CC(=O)N(C2CCCC2)C1 (configuration not stated),2.65%
24,C/C(=N\NC(=O)COc1c(C)cccc1C)c1cccs1,14.4% (active)
25,Nc1[nH][nH]c(=O)c1N=Nc1ccc2c(c1)OCO2,-2.91%
26,CC(=O)N1c2ccc(S(=O)(=O)N3CCC(C(=O)NC4CCCCC4C)CC3)cc2CC1C (configuration not stated),15.7% (active)
27,Cc1cc(C(=O)OCC(=O)N2c3ccccc3NC(=O)C2(C)C)c(C)n1-c1ccccc1,15.2% (active)
